# Data reported in PubChem BioAssay (NCATS).
# Inconclusive results are not listed. Active and inactive are the calls of the source. Unless noted, no rule for the calls is given here.
# Assays:
# [1] = qHTS profiling of the MIPE4 collection as inhibitors of Plasmodium falciparum (3D7) proliferation (AID 743344);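 also: scaled between DMSO vehicle wells and 0.29 µM artemisinin as full inhibition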; conditions: P. falciparum 3D7 in erythrocytes, SYBR Green DNA fluorescence, 72 h; at 28.5 µM unless noted
# How it was run: (§1)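 Parasite DNA was quantified by SYBR Green I fluorescence (ex 485, em 535 nm) after overnight lysis in saponin/Triton buffer at room temperature. Cultures at 0.3% parasitemia and 2.5% hematocrit were first exposed to compound for 72 h at 37 C; signals were normalised to artemisinin (0.29 uM) and vehicle wells.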
# [2] = qHTS profiling of the MIPE4 collection as inhibitors of Plasmodium falciparum (DD2) proliferation (AID 743345); conditions: P. falciparum Dd2 in erythrocytes, SYBR Green DNA, 72 h; at 28.5 µM unless noted
# How it was run: as §1
# [3] = qHTS profiling of the MIPE4 collection as inhibitors of Plasmodium falciparum (DD2) proliferation (Rep 2) (AID 743346); conditions: P. falciparum Dd2 in erythrocytes, SYBR Green DNA, 72 h; at 28.5 µM unless noted
# How it was run: as §1
# [4] = qHTS profiling of the MIPE4 collection as inhibitors of Plasmodium falciparum (HB3) proliferation (AID 743347);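 also: plate controls were DMSO vehicle wells for no effect and artemisinin wells for full effect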; conditions: P. falciparum HB3 in erythrocytes, SYBR Green DNA, 72 h; at 28.5 µM unless noted
# How it was run: as §1
# [5] = High-throughput drug toxicity screening in the BPDCN cell line Gen2.2 (AID 1224824); conditions: Gen2.2 BPDCN cells; at 45.8 µM (top of the series) unless noted;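 also: cells exposed to compounds for 48 h before reading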
# How it was run: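 Seed 500 exponentially growing Gen2.2 cells/well; add compounds by pin tool; incubate 48 h, 37 °C, 5% CO2; add CellTiter-Glo, 15 min RT; read luminescence. % activity vs DMSO (100%) and bortezomib (0%).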
# [6] = High-throughput drug toxicity screening in the BPDCN cell line Cal-1 (AID 1224825); conditions: Cal-1 BPDCN cell viability, qHTS; at 45.8 µM (top of the series) unless noted
# How it was run: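 Viability of the BPDCN line Cal-1 is measured as ATP-based luminescence (CellTiter-Glo) following 48 h incubation with compounds. Percent activity uses DMSO-treated wells as 100% and 9.2 uM bortezomib as 0%.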
# [7] = qHTS assay for measurement of the activity of small molecule inhibitors on Zika virus induced Caspase-3 activity in human iPSC derived neural progenitor cells (hNPCs) (AID 1224857; active = well fitted curve in the direction sought with a large enough effect; an effect the other way counts as inactive or inconclusive; also: % of control where 0% means no effect; nearly all actives have a fitted effect of over 65% in size)
# How it was run: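 Percent inhibition of virus-induced caspase-3/7 luminescence (Caspase-Glo), scaled between uninfected cells and Zika-infected cells. hNPCs received compound 1 hr before ZIKV at 2 FFU/cell, with 6 hours infection at 37 C.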
# [8] = qHTS assay for measurement of the activity of small molecule inhibitors on Zika virus induced Caspase-3 activity in human astrocytoma cells (AID 1224859; active = well fitted curve in the direction sought with a large enough effect; an effect the other way counts as inactive or inconclusive;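 also: plate controls were ZIKV-infected untreated cells for no effect and uninfected cells for full effect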)
# How it was run: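 Luminescent caspase-3/7 read-out (30 min reagent, room temperature) in human SNB-19 cells infected 6 h with ZIKV (2 FFU/cell) after 1 h compound pre-incubation; Data were normalised to uninfected and infected wells.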
# [9] = qHTS Screen of the MIPE 4.0 Collection Against Ewings Sarcoma (RDES) (AID 1259252; active = well fitted curve in the direction sought with a large enough effect; an effect the other way counts as inactive or inconclusive; also: nearly all actives have a fitted effect of over 35% in size; also: potency is read from the fitted curve at half-maximal effect)
# How it was run: (§2)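 Measured: ATP luminescence (CellTiter-Glo) 10 min after reagent addition, following 48 h drug treatment. Relative luciferase units converted to percent activity, with no-cell wells as full and DMSO wells as zero inhibition.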
# [10] = qHTS Screen of the MIPE 4.0 Collection Against Ewings Sarcoma (TC32) (AID 1259256; active = well fitted curve in the direction sought with a large enough effect; an effect the other way counts as inactive or inconclusive; also: nearly all actives have a fitted effect of over 45% in size; also: potency is read from the fitted curve at half-maximal effect)
# How it was run: as §2
# [11] = qHTS profiling for inhibitors of Plasmodium falciparum (HB3) proliferation (AID 743324; active = well fitted curve in the direction sought with a large enough effect; an effect the other way counts as inactive or inconclusive;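 also: 100% = DMSO vehicle wells and 0% = artemisinin-treated control wells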); conditions: Plasmodium falciparum HB3 blood-stage proliferation; at 28.7 µM (top of the series) unless noted
# How it was run: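 SYBR Green fluorescence (485 ex/535 em) of lysed cultures, incubated overnight at room temperature in the dark, quantifies parasite DNA. Infected erythrocytes at 0.3% parasitemia and 2.5% hematocrit were exposed 72 h; values normalized to DMSO and 0.29 uM artemisinin controls.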
# [12] = Identifying Small Molecule Inhibitors of Pancreatic Cancer Stem Cells (Panc1, Spheroid) (AID 1259359; active = well fitted curve in the direction sought with a large enough effect; an effect the other way counts as inactive or inconclusive;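 also: compound exposure lasted 48 h before reading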)
# How it was run: (§3)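 Adherent (2D) versus sphere (3D) formats; spheres generated 14 d in SCM beforehand. Compound transferred by pin tool after 4 h, 48 h incubation, CellTiter-Glo endpoint.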
# [13] = Identifying Small Molecule Inhibitors of Pancreatic Cancer Stem Cells (SN12C, Spheroid) (AID 1259360; active = well fitted curve in the direction sought with a large enough effect; an effect the other way counts as inactive or inconclusive; also: potency is read from the fitted curve at half-maximal effect;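 as to viability (% of control): 100% = DMSO-treated cells and 0% = wells without cells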); conditions: Potency: SN12C spheroid viability
# How it was run: as §3
# [14] = Identifying Small Molecule Inhibitors of Pancreatic Cancer Stem Cells (A278, Adherent) (AID 1259361; active = well fitted curve in the direction sought with a large enough effect; an effect the other way counts as inactive or inconclusive;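 also: viability read after 48 h compound exposure; nearly all actives have a fitted effect of over 35% in size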;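 as to viability (% of control): 100% = DMSO-treated cells and 0% = cell-free media-only wells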)
# How it was run: (§4)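 After a 4 h attachment period, compounds were pinned into wells and cultures held 48 h under standard incubator conditions. Viability was then measured as CellTiter-Glo luminescence following 10 min at room temperature.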
# [15] = qHTS Screen of the MIPE 4.0 Collection Against Ewings Sarcoma (EW8) (AID 1259255; active = well fitted curve in the direction sought with a large enough effect; an effect the other way counts as inactive or inconclusive; also: nearly all actives have a fitted effect of over 35% in size; also: potency is read from the fitted curve at half-maximal effect;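 as to viability: 100% = DMSO-treated cells and 0% = medium-only wells without cells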)
# How it was run: as §2
# [16] = qHTS Screen of the MIPE 4.0 Collection Against Ewings Sarcoma (TC71) (AID 1259253; active = well fitted curve in the direction sought with a large enough effect; an effect the other way counts as inactive or inconclusive; also: nearly all actives have a fitted effect of over 40% in size; also: potency is read from the fitted curve at half-maximal effect)
# How it was run: as §2
# [17] = Identifying Small Molecule Inhibitors of Pancreatic Cancer Stem Cells (SN12C, Adherent) (AID 1259358; active = well fitted curve in the direction sought with a large enough effect; an effect the other way counts as inactive or inconclusive;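 also: cell survival measured after 48 h of compound exposure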)
# How it was run: as §4
SMILES,"parasite growth, % of DMSO control [1]","parasite growth remaining, % of DMSO control (lower = more inhibition) [2]","parasite growth, % of control (lower = inhibition) [3]","growth, % of control [4]","cell viability, % of control (lower = more cytotoxic) [5]",viability (% of control) [6],Potency [7],Potency [8],Potency [9],Potency [10],"remaining proliferation (% of control), lower = more inhibition [11] [%]",Potency [12],Potency [13],IC50 (viability decrease) [14],Potency [15],Potency [16],Potency [17]
C[C@H]1O[C@@H](n2cc(F)c(=O)[nH]c2=O)[C@H](O)[C@H]1O,22.6%,13.5%,7.59%,53%,170%,28.4%,inactive,inactive,18.7 µM (active),9.35 µM (active),–,–,–,–,–,–,–
COc1c(C)cnc(Cn2cnc3c(Cl)nc(N)nc32)c1C,28.9%,49.8%,–,21.1%,9.9%,18.7%,inactive,inactive,0.187 µM (active),0.132 µM (active),9.05,inactive,0.264 µM (active),0.0935 µM (active),–,–,–
CC(=O)O[C@]1(C(C)=O)CC[C@H]2[C@@H]3C=C(Cl)C4=CC(=O)[C@@H]5C[C@H]5[C@]4(C)[C@@H]3CC[C@@]21C,21.6%,22.5%,18.7%,20.1%,42.4%,18%,inactive,inactive,9.35 µM (active),16.6 µM (active),–,–,–,–,–,–,–
O=C1CN2Cc3c(ccc(Cl)c3Cl)N=C2N1,82.8%,91.6%,85.1%,–,198%,96.9%,inactive,inactive,23.5 µM (active),23.5 µM (active),46.3,–,–,–,–,–,–
CCCCC[C@H](O)C=C[C@H]1[C@H](O)CC(=O)[C@H]1CCCCCCC(=O)O,71.4%,133%,71.7%,103%,64.6%,93.2%,inactive,inactive,inactive,–,–,–,–,–,inactive,–,–
CN(C)c1ccccc1CN1CCCN(Cc2ccccc2N(C)C)C1c1ccncc1,17.2%,9.84%,11.1%,12.9%,13.5%,29.7%,inactive,inactive,20.9 µM (active),–,–,–,–,–,18.7 µM (active),–,–
CNC(=O)c1c(-c2ccc(F)cc2)oc2cc(N(CCO)S(C)(=O)=O)c(C3CC3)cc12,4.82%,10.4%,14.1%,4.16%,64.5%,8.15%,inactive,inactive,18.7 µM (active),inactive,–,–,–,–,–,–,–
CC(C)N(CCCNC(=O)Nc1ccc(C(C)(C)C)cc1)C[C@H]1O[C@@H](n2cc(Br)c3c(N)ncnc32)[C@H](O)[C@H]1O,5.02%,7.13%,9.5%,7.54%,116%,61.2%,inactive,inactive,23.5 µM (active),20.9 µM (active),–,–,–,–,–,–,–
Cc1nc(NC(=O)N2CCC[C@@H]2C(N)=O)sc1-c1csc(C(C)(C)C)n1,16.4%,80.7%,28.5%,14.5%,14.1%,55.1%,inactive,inactive,5.26 µM (active),6.62 µM (active),–,–,–,–,–,–,–
Cc1ccc(S(=O)(=O)Nc2nc3ccccc3nc2Nc2ccc3nsnc3c2)cc1,25.4% [at 9.64 µM],88% [at 9.64 µM],36% [at 9.64 µM],77.4% [at 9.64 µM],7.38% [at 23.2 µM],14.1% [at 23.2 µM],inactive,inactive,8.12 µM (active),16.2 µM (active),–,–,–,–,–,–,–
CO[C@H]1/C=C\O[C@@]2(C)Oc3c(C)c(O)c4c(O)c(c5c(nc6cc(C)ccn65)c4c3C2=O)NC(=O)C(C)=CC=C[C@H](C)[C@H](O)[C@@H](C)[C@@H](O)[C@@H](C)[C@H](OC(C)=O)[C@H]1C,11%,31.8%,7.3%,5.21%,4.46%,32.4%,inactive,inactive,inactive,inactive,–,–,–,–,–,–,–
O=C(c1ccc(C=Cc2n[nH]c3ccccc23)cc1)N1CCNCC1,22.1%,31.2%,22.9%,–,57.2%,18%,inactive,inactive,–,0.743 µM (active),–,–,–,–,0.662 µM (active),1.66 µM (active),–
CC(C)(CO)[C@@H](O)C(=O)NCCC(=O)O,92.1%,101%,114%,102%,85%,107%,inactive,inactive,20.9 µM (active),–,–,–,–,–,–,–,–
NC(=O)c1ccc(N(C(N)=O)c2c(F)cccc2F)nc1-c1ccc(F)cc1F,79.5%,104%,59.1%,78.7%,215%,92.1%,inactive,inactive,–,inactive,85.6,–,inactive,inactive,inactive,inactive,inactive
CCN(CC)CCCCNc1nc2cc(Cl)c(Cl)cc2nc1-c1ccc(-c2cccs2)s1,9.66%,10.5%,19.1%,5.94%,5.29%,4.45%,inactive,inactive,–,18.7 µM (active),4.08,–,–,23.5 µM (active),23.5 µM (active),23.5 µM (active),–
COc1ccc2c(c1)c(C1=C(c3c[nH]c4ccccc34)C(=O)NC1=O)cn2CCCN(C)C,5.52%,8.71%,12.5%,5.22%,8.51%,8.47%,inactive,inactive,0.0083 µM (active),–,–,–,–,–,–,–,–
CC(C)n1c(C=C[C@H](O)C[C@H](O)CC(=O)O)c(-c2ccc(F)cc2)c2ccccc21,–,–,–,–,9.81%,66.9%,inactive,inactive,–,2.35 µM (active),–,–,inactive,1.05 µM (active),9.35 µM (active),3.32 µM (active),–
